Results on 14 sequences are retold here after PMC5700166.

What all share (test): protein-binding microarray (PBM); PBM: ~300 nM protein, 6 mM HEPES pH 7.8, 80 mM KCl, 0.5 mM EDTA, 0.5 mM EGTA, 6% glycerol, 35 ng/ul poly-dIdC, 1% milk, 1 h, room temperature; Ap Aiptasia and Nv Nematostella (sea anemones) / Co Capsaspora / Aq Amphimedon (sponge) / Dm Drosophila / Hu human; RHD is the Rel homology domain; high values mean tight binding
Common to all, as to details: dsDNA, one strand shown

Test [1] deals with T1, GST-Ap-NF-kB RHD (Exaiptasia pallida (Aiptasia), UniProt A0A913YAJ5 2-422).
T1 sequence: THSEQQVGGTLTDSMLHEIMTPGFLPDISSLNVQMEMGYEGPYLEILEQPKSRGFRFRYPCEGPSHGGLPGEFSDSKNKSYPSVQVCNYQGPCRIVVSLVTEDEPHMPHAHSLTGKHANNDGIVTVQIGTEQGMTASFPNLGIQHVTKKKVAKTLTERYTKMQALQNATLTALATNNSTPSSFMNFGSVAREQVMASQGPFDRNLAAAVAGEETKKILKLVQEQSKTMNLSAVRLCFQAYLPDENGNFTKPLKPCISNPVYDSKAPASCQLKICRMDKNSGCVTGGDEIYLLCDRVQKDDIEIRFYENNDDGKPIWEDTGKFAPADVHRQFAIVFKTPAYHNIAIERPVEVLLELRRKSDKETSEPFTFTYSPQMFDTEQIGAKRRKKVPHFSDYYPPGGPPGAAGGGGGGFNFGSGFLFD

The target in test [2] is T2, GST-Nv-NF-kB (Cys allele) (Nematostella vectensis, UniProt E5G601 2-411).
T2 sequence: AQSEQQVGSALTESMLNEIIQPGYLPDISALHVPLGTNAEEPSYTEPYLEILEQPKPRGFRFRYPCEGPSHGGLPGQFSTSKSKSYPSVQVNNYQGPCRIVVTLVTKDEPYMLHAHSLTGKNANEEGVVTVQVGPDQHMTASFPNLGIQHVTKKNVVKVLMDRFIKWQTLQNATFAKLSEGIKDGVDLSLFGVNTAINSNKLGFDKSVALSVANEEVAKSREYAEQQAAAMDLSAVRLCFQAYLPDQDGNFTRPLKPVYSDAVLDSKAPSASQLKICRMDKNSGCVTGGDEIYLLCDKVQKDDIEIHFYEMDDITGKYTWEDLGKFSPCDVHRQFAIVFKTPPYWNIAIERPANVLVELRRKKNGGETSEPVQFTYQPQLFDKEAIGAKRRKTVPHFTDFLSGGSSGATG

The target in test [3] is T3, GST-Co-NF-kB (Capsaspora owczarzaki, UniProt F1ARL5 200-546).
T3 sequence: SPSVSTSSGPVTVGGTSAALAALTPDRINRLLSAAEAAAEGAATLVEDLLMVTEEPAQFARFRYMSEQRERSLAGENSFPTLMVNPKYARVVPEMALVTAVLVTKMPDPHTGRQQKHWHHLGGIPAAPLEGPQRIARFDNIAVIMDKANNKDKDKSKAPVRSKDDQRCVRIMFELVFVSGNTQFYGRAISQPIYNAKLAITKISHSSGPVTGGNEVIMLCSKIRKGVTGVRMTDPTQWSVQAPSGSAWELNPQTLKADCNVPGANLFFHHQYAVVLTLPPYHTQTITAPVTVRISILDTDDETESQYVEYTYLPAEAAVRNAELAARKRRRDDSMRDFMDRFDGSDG

Test [4] deals with T4, GST-Dm-Relish (Drosophila melanogaster, UniProt Q94527 99-473).
T4 sequence: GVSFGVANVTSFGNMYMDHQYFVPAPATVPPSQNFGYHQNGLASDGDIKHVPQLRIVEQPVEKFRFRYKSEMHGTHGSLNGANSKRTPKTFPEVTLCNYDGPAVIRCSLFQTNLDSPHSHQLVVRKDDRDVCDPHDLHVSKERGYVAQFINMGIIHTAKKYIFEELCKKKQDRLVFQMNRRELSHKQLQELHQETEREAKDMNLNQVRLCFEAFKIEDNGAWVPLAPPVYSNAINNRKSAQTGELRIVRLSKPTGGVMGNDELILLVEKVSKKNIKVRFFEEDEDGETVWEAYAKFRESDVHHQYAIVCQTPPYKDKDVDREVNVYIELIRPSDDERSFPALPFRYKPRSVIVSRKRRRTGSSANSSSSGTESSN

Test [5] has as its target T5, GST-Aq-NF-kB (Amphimedon queenslandica, UniProt A9Y5G7 2-389).
T5 sequence: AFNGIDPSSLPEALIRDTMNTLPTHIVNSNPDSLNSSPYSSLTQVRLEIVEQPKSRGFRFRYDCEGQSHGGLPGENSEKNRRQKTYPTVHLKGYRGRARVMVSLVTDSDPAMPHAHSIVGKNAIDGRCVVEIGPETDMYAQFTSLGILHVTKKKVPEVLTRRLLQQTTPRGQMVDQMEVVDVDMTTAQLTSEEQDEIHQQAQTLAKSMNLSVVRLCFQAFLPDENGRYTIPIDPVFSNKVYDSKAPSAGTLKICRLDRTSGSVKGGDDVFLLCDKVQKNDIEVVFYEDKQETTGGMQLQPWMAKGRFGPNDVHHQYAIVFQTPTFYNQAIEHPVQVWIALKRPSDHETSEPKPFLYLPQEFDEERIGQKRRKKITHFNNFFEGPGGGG

Regarding “CCGATTAACATCAGGGGGTAGAATGATGTTAATCGGGTCTTGATTCGCTTGACGCTGCTG”, the binding signal in test [1] amounted to 4.45 z-score; in test [2], 2.63 z-score; in test [3] it was 7.1 z-score; in test [4], 2.13 z-score; in test [5] it was 3.38 z-score.

Regarding “CCGATTAACATCAGGGAATTCACTGATGTTAATCGGGTCTTGATTCGCTTGACGCTGCTG”, the binding signal in test [1] came out at 4.74 z-score; in test [2], 5.33 z-score; in test [3], 3.01 z-score; in test [4], 8.25 z-score; in test [5], 6.46 z-score.

Take “CCGATTAACATCAGGGGACGCACTGATGTTAATCGGGTCTTGATTCGCTTGACGCTGCTG”: the binding signal came to 4.45 z-score in test [1]; 4.2 z-score in test [2]; 2.19 z-score in test [3]; 5.79 z-score in test [4]; 4.68 z-score in test [5].

Consider “CCGATTAACATCAAGTTTTCCCATGATGTTAATCGGGTCTTGATTCGCTTGACGCTGCTG”, for which the binding signal is 2.53 z-score in test [1]; 3.86 z-score in test [2]; 4.78 z-score in test [3]; 1.42 z-score in test [4]; 2.83 z-score in test [5].

Take “CCGATTAACATCAAAAATTGCCCTGATGTTAATCGGGTCTTGATTCGCTTGACGCTGCTG”: the binding signal is 1.25 z-score in test [1]; 1.84 z-score in test [2]; 1.78 z-score in test [3]; 1.5 z-score in test [4]; 2.99 z-score in test [5].

As to “CCGATTAACATCAATTGCCCCCCTGATGTTAATCGGGTCTTGATTCGCTTGACGCTGCTG”, the binding signal in test [1] worked out at 4.5 z-score; in test [2] it was 2.81 z-score; in test [3] it was 5.24 z-score; in test [4] it was 3.87 z-score; in test [5], 4.63 z-score.

For the sequence “CCGATTAACATCAGGGAAACTCATGATGTTAATCGGGTCTTGATTCGCTTGACGCTGCTG”, the binding signal came to 3.29 z-score in test [1]; 4.53 z-score in test [2]; 3.68 z-score in test [3]; 1.31 z-score in test [4]; 4.27 z-score in test [5].

As to “CCGATTAACATCAGGGGGATAGATGATGTTAATCGGGTCTTGATTCGCTTGACGCTGCTG”, the binding signal in test [1] was 4.85 z-score; in test [2], 3.25 z-score; in test [3], 5.41 z-score; in test [4], 2.03 z-score; in test [5], 3.47 z-score.

Consider “CCGATTAACATCACGGAATACCCTGATGTTAATCGGGTCTTGATTCGCTTGACGCTGCTG”, for which the binding signal in test [1] was 3.79 z-score; in test [2] it was 4.14 z-score; in test [3], 1.67 z-score; in test [4] it was 4.64 z-score; in test [5], 4.52 z-score.

Take “CCGATTAACATCAAAAAGGGAAATGATGTTAATCGGGTCTTGATTCGCTTGACGCTGCTG”: the binding signal in test [1] turned out to be 2.59 z-score; in test [2], 5.91 z-score; in test [3] it was 1.33 z-score; in test [4] it was 1.31 z-score; in test [5], 4.54 z-score.

In the case of “CCGATTAACATCACCCGGGAAAATGATGTTAATCGGGTCTTGATTCGCTTGACGCTGCTG”, the binding signal came to 2.61 z-score in test [1]; 3.28 z-score in test [2]; 5.18 z-score in test [3]; 1.52 z-score in test [4]; 2.6 z-score in test [5].

“CCGATTAACATCAAGGGATTTTCTGATGTTAATCGGGTCTTGATTCGCTTGACGCTGCTG”: the binding signal came out at 5.78 z-score in test [1]; 6.63 z-score in test [2]; 1.57 z-score in test [3]; 6.57 z-score in test [4]; 6.65 z-score in test [5].

As to “CCGATTAACATCACCAAATTCCCTGATGTTAATCGGGTCTTGATTCGCTTGACGCTGCTG”, the binding signal was 4.1 z-score in test [1]; 4.67 z-score in test [2]; 3.82 z-score in test [3]; 4.02 z-score in test [4]; 4.03 z-score in test [5].

Take “CCGATTAACATCAATCACCCCCATGATGTTAATCGGGTCTTGATTCGCTTGACGCTGCTG”: the binding signal was 4.03 z-score in test [1]; 2.63 z-score in test [2]; 4.35 z-score in test [3]; 1.86 z-score in test [4]; 3.32 z-score in test [5].
